Reference: PubChem BioAssay AID1159580 (chemical genetic matrix, 2015)
Values joined by “and” are separate entries in the source; they are usually repeats but may differ in a detail not shown here. Equal values may be shown once. The campaign covered roughly 5,500 compounds. About 2,000 (36%) were called active. Roughly 18% stayed inconclusive and do not appear here. Rule as the data show it: active = normalized growth mostly below about 0.91 (no sharp cut-off); inconclusive = no clear call, values can overlap the other calls; inactive = mostly above about 0.92. The list shows a part of the results.

Experiment: chemical genetic growth profiling, strain panel (AID 1159580);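 also: tested at 20 µM; growth read once vehicle control cultures reached saturation at 30 °C; 1 = growth at the plate median or of vehicle wells; lower values mean less growth of the strain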
Conditions: S. cerevisiae deletion strains, growth OD

Measured: normalized growth

S=C=NCc1ccccc1
active: locus YAL013W, strain DEP1, stronger effect = lower value 0.0579 | locus YAL021C, strain ccr4, stronger effect = lower value 0.661 | locus YAL026C, strain drs2, stronger effect = lower value 0.0761 | locus YAL030W, strain snc1, stronger effect = lower value 0.0648 | locus YBL061C, strain skt5, stronger effect = lower value 0.079 | locus YBR009C, strain hhf1, stronger effect = lower value 0.0753 | locus YBR021W, strain FUR4, stronger effect = lower value 0.17 | locus YBR023C, strain chs3, stronger effect = lower value 0.0813 | locus YBR171W, strain sec66, stronger effect = lower value 0.117 | locus YBR229C, strain ROT2, stronger effect = lower value 0.0461 | locus YBR231C, strain swc5, stronger effect = lower value 0.0718 | locus YBR279W, strain paf1, stronger effect = lower value 0.0918 | locus YCL011C, strain gbp2, stronger effect = lower value 0.0749 | locus YCL016C, strain dcc1, stronger effect = lower value 0.0958 | locus YCL029C, strain bik1, stronger effect = lower value 0.0592 | locus YCL061C, strain MRC1, stronger effect = lower value 0.0833 | locus YCL069W, strain vba3, stronger effect = lower value 0.0787 | locus YCR088W, strain abp1, stronger effect = lower value 0.069 | locus YDL005C, strain med2, stronger effect = lower value 0.583 | locus YDL035C, strain GPR1, stronger effect = lower value 0.0548 | locus YDL040C, strain nat1, stronger effect = lower value 0.139 | locus YDL074C, strain BRE1, stronger effect = lower value 0.0981 | locus YDL101C, strain DUN1, stronger effect = lower value 0.0649 | locus YDL134C, strain PPH21, stronger effect = lower value 0.0517 | locus YDL185W, strain tfp1, stronger effect = lower value 0.0574 | locus YDL192W, strain arf1, stronger effect = lower value 0.0627 | locus YDR001C, strain nth1, stronger effect = lower value 0.07 | locus YDR069C, strain doa4, stronger effect = lower value 0.143 | locus YDR101C, strain arx1, stronger effect = lower value 0.0574 | locus YDR137W, strain rgp1, stronger effect = lower value 0.616 | locus YDR150W, strain NUM1, stronger effect = lower value 0.0586 | locus YDR159W, strain sac3, stronger effect = lower value 0.275 | locus YDR162C, strain NBP2, stronger effect = lower value 0.0541 | locus YDR195W, strain ref2 0.187 | locus YDR297W, strain sur2, stronger effect = lower value 0.068 | locus YDR318W, strain mcm21, stronger effect = lower value 0.0636 | locus YDR334W, strain swr1, stronger effect = lower value 0.0851 | locus YDR335W, strain msn5, stronger effect = lower value 0.0739 | locus YDR388W, stronger effect = lower value 0.061 | locus YDR392W, strain spt3, stronger effect = lower value 0.112 | locus YDR502C, strain sam2, stronger effect = lower value 0.0605 | locus YEL003W, strain gim4, stronger effect = lower value 0.0605 | locus YEL037C, strain rad23, stronger effect = lower value 0.178 | locus YEL061C, strain CIN8 (second series), stronger effect = lower value 0.0786 | locus YEL061C, strain CIN8, stronger effect = lower value 0.05 | locus YER015W, strain faa2, stronger effect = lower value 0.0762 | locus YER016W, strain bim1, stronger effect = lower value 0.081 | locus YER110C, stronger effect = lower value 0.0778 | locus YER111C, strain swi4, stronger effect = lower value 0.0829 | locus YER155C, strain BEM2 (second series), stronger effect = lower value 0.0957 | locus YER155C, strain BEM2, stronger effect = lower value 0.0627 | locus YER167W, strain BCK2, stronger effect = lower value 0.0526 | locus YFR010W, strain ubp6, stronger effect = lower value 0.136 | locus YGL078C, strain dbp3, stronger effect = lower value 0.0565 | locus YGL086W, strain mad1, stronger effect = lower value 0.0589 | locus YGL167C, strain pmr1, stronger effect = lower value 0.393 | locus YGL173C, strain kem1, stronger effect = lower value 0.214 | locus YGL227W, strain vid30, stronger effect = lower value 0.072 | locus YGL240W, strain doc1, stronger effect = lower value 0.203 | locus YGL248W, strain PDE1, stronger effect = lower value 0.0468 | locus YGL253W, strain hxk2, stronger effect = lower value 0.0793 | locus YGR078C, strain PAC10, stronger effect = lower value 0.0557 | locus YGR135W, strain pre9, stronger effect = lower value 0.066 | locus YGR229C, strain SMI1, stronger effect = lower value 0.0658 | locus YGR252W, strain gcn5, stronger effect = lower value 0.176 | locus YHR013C, strain ard1, stronger effect = lower value 0.175 | locus YHR027C, strain rpn1, stronger effect = lower value 0.103 | locus YHR030C, strain SLT2, stronger effect = lower value 0.0491 and 0.174 | locus YHR079C, strain IRE1 (second series), stronger effect = lower value 0.0547 | locus YHR079C, strain IRE1, stronger effect = lower value 0.181 | locus YHR094C, strain hxt1, stronger effect = lower value 0.0577 | locus YHR129C, strain ARP1, stronger effect = lower value 0.0553 | locus YHR142W, strain chs7, stronger effect = lower value 0.0817 | locus YHR200W, strain rpn10, stronger effect = lower value 0.0598 | locus YIL066C, strain RNR3, stronger effect = lower value 0.0519 | locus YIL073C, strain SPO22, stronger effect = lower value 0.132 | locus YIL125W, strain kgd1, stronger effect = lower value 0.0561 | locus YIR030C, strain dcg1, stronger effect = lower value 0.0588 | locus YJL092W, strain hpr5, stronger effect = lower value 0.08 | locus YJL095W, strain BCK1 (second series), stronger effect = lower value 0.0601 | locus YJL095W, strain BCK1, stronger effect = lower value 0.0573 and 0.268 | locus YJL115W, strain asf1, stronger effect = lower value 0.123 | locus YJL129C, strain trk1, stronger effect = lower value 0.257 | locus YJL134W, strain LCB3, stronger effect = lower value 0.0484 | locus YJL154C, strain vps35, stronger effect = lower value 0.165 | locus YJL164C, strain tpk1, stronger effect = lower value 0.0744 | locus YJL166W, strain qcr8, stronger effect = lower value 0.0848 | locus YJL168C, strain set2, stronger effect = lower value 0.0599 | locus YJL187C, strain SWE1 (second series), stronger effect = lower value 0.0487 | locus YJL187C, strain SWE1, stronger effect = lower value 0.0904 | locus YJR043C, strain POL32, stronger effect = lower value 0.0693 | locus YJR066W, strain TOR1, stronger effect = lower value 0.735
